Laboratory results: the supplement of paper PMC11417369
± gives the standard deviation of the averaged measurements. Over roughly 25,000 sequences, “ln(normalized median fluorescence intensity)” has its median near 7.9; the highest 2% begin near 11. Only a selection was taken, and the highest values are over-represented in it overall.

Test system: PfAP2-I AP2 domain 3 (GST-tagged)
Test: gcPBM binding intensity (ln(normalized median fluorescence intensity)); higher = stronger DNA binding
Procedure, shortened: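 Alexa488 anti-GST antibody, scanned at 488 nm, detected GST-tagged P. falciparum DNA-binding domains that had been expressed in E. coli and incubated for 1 h on an Agilent 4 × 180k array. The array carried primer-extended double-stranded 36-bp intergenic genomic probes and negative controls. Binding intensity is the highest Masliner-normalised natural-log median intensity across replicate spots of either orientation of each probe.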

| Sequence | gcPBM binding intensity (ln) |
| --- | --- |
| AATGAGAAGGACTGCACACTAAAATGGAAGGAGAAA [CACACA_site1575] | 8.28 ± 0.79 |
| GAAATAAAAAGAAATGCATGTAATTTTTTTTTTTTT [TGCATGCA_site928] | 7.61 ± 0.83 |
| TTTATGCACGCGTGCACACACATATGAAAAAAGGTA [CACACA_site3315] | 10.9 ± 0.72 |
| TACATCATCTATAAGGTGCATTTTAGTTCTATTAAA | 10.3 ± 0.58 |
| AAGAATTTTCGATTTGCACACATTTGTAAAATAAAA [CACACA_site2354] | 9.16 |
| TATAAAAATATTTCTACACACATTAATATATATATA [CACACA_site1150] | 8.97 ± 0.042 |
| AATTCTTTACTATTCACACATATAAATATTCACTTT [CACACA_site4886] | 8 ± 0.7 |
| TTTTACATATACATGTGTACATAACAAAGAATGTTT [XGTACX_site2406] | 7.88 ± 0.57 |
| GTAATATTAATATAATGTACAAAATGAAACATATAT [XGTACX_site6219] | 7.71 ± 0.57 |
| AATCTAATATAATGCACACATAAAAAAAAATCAAAC [CACACA_site3633] | 11.1 ± 0.94 |
| TGTTTTATTTTATTAGTGCATTTTTATTTATAATAG [GTGCAC_site9453] | 9.77 ± 0.2 |
| AAATCCATATAGGATTGTACATATATTATATATATA [XGTACX_site8818] | 8.46 ± 0.39 |
| AAATCGTAATATATTTGTACTTATTTGAAAAATCCA [XGTACX_site8141] | 7.76 ± 0.33 |
| TGGGCACCCATATACACACACAAATACAATGATAAA [CACACA_site4762] | 7.78 ± 0.28 |
| TTTTTTTTTTTTTCAAGTACATATATATATATATAA [XGTACX_site2098] | 7.99 ± 0.45 |
| TTTTATATCTACCTTTGTACATATTTATTTTTTTTA [XGTACX_site7872] | 8.01 ± 0.74 |
| TAAAAGAAATAAGGTGCACACATATACATATATATA [CACACA_site8037] | 10.19 ± 0.071 |
| ATTATAAAAGAATTTTTTTTTATTTCATTAAAATAT [CACACA_negctrl_site1137] | 7.09 ± 0.47 |
| CATATAAATATTTGTGCACACAATTATTAATAATTA [CACACA_site3884] | 11.3 ± 0.23 |
| ATGTAGATATATATATGTACTAATTAGTAGTTTACG [XGTACX_site6275] | 8 ± 0.41 |
| ATCAAATTTGGACATGCATGTGTGTGTAAAACCATG [TGCATGCA_site309] | 8.52 ± 0.41 |
| CATAAATCAGCCATAACACACATACCTATATACATA [CACACA_site6324] | 7.75 ± 0.57 |
| ATAACTTTTTAAAAGACACACATAAGAAAAACAAAA [CACACA_site723] | 8.08 ± 0.64 |

| Sequence | gcPBM binding intensity (ln) |
| --- | --- |
| ATATATGTACAAATTGTGCGCAATAATTTTGTCTTT | 9.06 ± 0.33 |
| TTTTGGCTTCTAATATTATACAAAATGGTAAGGAAA [TGCATGCA_negctrl_site169] | 7.94 ± 0.4 |
| AAATACTGATTTGGTTGTACATGTGCACTATATAAC [XGTACX_site3795] | 11.3 ± 0.56 |
| ATTAAAACACAATATTCACACATGTATATTATATAT [CACACA_site5191] | 7.72 ± 0.51 |
| GTTATAAACAAAATAAATATATGAATATATAATAAT [XGTACX_negctrl_site96] | 7.46 ± 0.5 |
| TTTTTTTTTTTTAATGCACACAGTGAACTTTTACTT [CACACA_site3567] | 11.3 ± 0.36 |
| AAAAATAAAGAAACAGGTACGCATATATTAAGATAT [XGTACX_site8097] | 7.98 ± 0.78 |
| AATTAGCTATTTAAAAATATATAAAATTTATATATA [CACACA_negctrl_site390] | 7.47 ± 0.2 |
| ATGTTAATTAATGAGGTGCATTGAATATTTCAATAA | 10.9 ± 0.73 |
| TTTTTTTTTTTTGAAGTGCATTACTTTTTTTGTATT [GTGCAC_site9811] | 11 ± 0.44 |
| AAGAAAATATAAAATGCACACTATAAATTGTATATA [CACACA_site7928] | 8.73 ± 0.014 |
| TTTTAAACAAAAATTTGTACACAATAATTAAATATA [XGTACX_site6755] | 7.79 ± 0.32 |
| TATAAATACTAAAAAAGTACAAAATTTCATAAAAAA [XGTACX_site2709] | 7.82 ± 0.59 |
| GAAAAATTAAAAATAACACACACATATATATATTTA [CACACA_site8896] | 7.56 ± 0.4 |
| TGTGCACGCATATACACACACAAATACAATGATAAA [CACACA_site6656] | 8.92 ± 0.11 |
| TATATTATTATATATTGTACTTTTTATATTTGCATT [XGTACX_site2978] | 7.72 ± 0.49 |
| ATCATATTTTTATGTGTGCACTTTTTTTTTTTTTTT [GTGCAC_site9555] | 10.25 ± 0.014 |
| TTGTTTGATATCTTTGTCACGAAAAAAATATATATA [GTGCAC_negctrl_site54] | 7.83 ± 0.64 |
| CACATTAATTTTTGGGTGCACTTGGGAAATTTTGGT | 10.9 ± 0.51 |
| AGGTGCAAAAATAAAACATGCAAAAATAAAAATGAA [TGCATGCA_site502] | 10.9 ± 0.65 |
| TTATATGCACTTTTTGCACACGTATGAATAACAAAA [CACACA_site1811] | 10.8 ± 0.86 |
| TCTAATAAAATAAATACATGCATACATACATACATA [TGCATGCA_site895] | 7.76 ± 0.63 |
| ACAGAATATTTAATTCAACACACATACATATTTATT [CACACA_site8734] | 7.61 ± 0.52 |
